In the library only some 1.2% were active in any assay of this set; here they are far more common.
Avidin bead fluor: avidin bead compound fluorescence profile; Avidin beads, compound fluorescence 488/530 nm, flow cytometry; active compounds read high; fluorescence (KMESF) at 10 µM; hit rate 0.38% among 220,000; AID 1775; in the data active = fluorescence above about 47
RGS8-Gao reg: human RGS8-Galphao interaction regulation. P09471. multiplexed bead flow cytometry, RGS8-Galphao binding; actives lie on both sides. response (percent of control binding), % at 10 µM. hit rate 0.34% among 220,000; in the data active = response below about 60% or above about 140%; inactive = in between;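 also: Galphao activated as the GDP aluminium fluoride complex binding bead-coupled RGS8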
Target sequence (P09471 whole entry, looked up): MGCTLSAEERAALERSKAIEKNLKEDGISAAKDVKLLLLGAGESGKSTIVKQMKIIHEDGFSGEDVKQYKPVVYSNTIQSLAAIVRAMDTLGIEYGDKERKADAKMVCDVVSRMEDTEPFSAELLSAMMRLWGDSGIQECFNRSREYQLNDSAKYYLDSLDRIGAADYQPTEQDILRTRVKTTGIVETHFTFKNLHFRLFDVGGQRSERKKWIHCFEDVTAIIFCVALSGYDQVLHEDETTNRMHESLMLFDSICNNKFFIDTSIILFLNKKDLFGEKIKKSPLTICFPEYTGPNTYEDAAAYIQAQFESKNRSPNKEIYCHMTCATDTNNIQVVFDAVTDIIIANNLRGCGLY
RGS7-Gao: regulators of human RGS7-Galphao interaction; hit rate 0.35% among 220,000; binding response (% of control), % at 10 µM; Multiplexed bead flow cytometry, RGS7-Galphao binding; actives lie on both sides; AID 1439; in the data active = binding response below about 49% or above about 150%; inconclusive = no clear call, values can overlap the other calls; inactive = in between;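 also: fluorescent Galphao held in activated GDP-AlF4 state binding bead-coupled RGS7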
GSH bead fluor: compound fluoresces at 488/530 nm on GSH beads; hit rate 0.25% among 190,000; fluorescence (KMESF) at 10 µM; GSH beads flow cytometry, compound fluorescence 488/530 nm; active compounds read high; AID 1776; in the data active = fluorescence above about 89;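 also: glutathione beads carrying GST-tagged Bcl family fusion proteins plus one bare bead set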
RGS4-Gao reg: modulates binding of RGS4 to human Galphao. P09471. Multiplexed bead flow cytometry; actives lie on both sides. binding response (% of control), % at 10 µM. hit rate 0.33% among 220,000. AID 1415; in the data active = binding response below about 49% or above about 150%; inactive = in between;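 also: fluorescent Galphao activated with aluminum fluoride binding bead-coupled RGS4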
RGS16-Gao: regulators of human RGS16-Galphao interaction | O15492+P09471 | bead-based flow cytometry RGS16-Galphao binding, fluorescence; actives lie on both sides | binding response (% of control), % at 10 µM | hit rate 0.38% among 220,000 | AID 1441;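 also: Galphao activated by GDP with aluminum fluoride before binding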
RGS4-Gao HTS: regulators of human RGS4-Galphao interaction; shares compounds with RGS16-Gao; multiplexed bead flow cytometry, RGS–Galpha-o binding; RGS4–Galpha-o binding response, % at 10 µM; hit rate 99% among 1,600; AID 1504;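 also: fluorescently labeled Galpha-o bound to GDP with aluminium fluoride binding biotinylated RGS beads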
Avidin counter: counter-screen: compounds disrupting biotin binding to avidin beads; inhibition, % at 10 µM; streptavidin beads, fluorescein-biotin binding, flow cytometry; AID 1783; shares compounds with RGS16-Gao; 1,700 tested, under 10 active;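 active = inhibition above 50%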;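 also: median green fluorescence of gated singlet beads compared with DMSO control wells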
RGS8-Gao single: confirmation of regulators of human RGS8-Galphao interaction. AID 1836. shares compounds with RGS16-Gao. bead-based flow cytometry RGS8-Galphao binding, fluorescence; actives lie on both sides. hit rate 3% among 1,700. binding response (% of control), % at 10 µM; in the data active = binding response below about 72% or above about 130%; inactive = in between;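 also: Galphao activated as GDP AlF4 complex before binding bead RGS8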
RGS7-Gao confirm: RGS7-Galphao interaction regulation, single point confirmation | bead-based flow cytometry RGS7-Galphao binding; actives lie on both sides | shares compounds with RGS16-Gao | hit rate 7.8% among 1,700 | AID 1837 | response (percent of control binding), % at 10 µM; in the data active = response below about 75% or above about 130%; inactive = in between;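 also: fluorescent Galphao activated with GDP and aluminum fluoride binding bead-coupled RGS7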
RGS16-Gao single: RGS16-Galphao interaction regulation, single point confirmation; hit rate 4% among 1,700; bead-based flow cytometry, RGS16-Galphao binding; actives lie on both sides; shares compounds with RGS16-Gao; response (% of control binding), % at 10 µM; in the data active = response below about 74% or above about 130%; inactive = in between;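 also: Galphao activated as the GDP aluminium fluoride complex binding bead-coupled RGS16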
RGS4-Gao confirm: confirmation of regulators of human RGS4-Galphao interaction. shares compounds with RGS16-Gao. RGS4-Galphao binding, multiplexed bead flow cytometry; actives lie on both sides. binding response (% of control), % at 10 µM. hit rate 4% among 1,700. AID 1840; in the data active = binding response below about 74% or above about 130%; inactive = in between
RGS19-Gao conf: RGS19-Galphao interaction regulation, single point confirmation. shares compounds with RGS16-Gao. bead-based flow cytometry RGS19-Galphao binding; actives lie on both sides. response (percent of control binding), % at 10 µM. hit rate 5% among 1,700. AID 1841; in the data active = response below about 50% or above about 160%; inactive = in between
Target sequence (P09471 whole entry, looked up): as above
Target sequence (P49795 whole entry, looked up): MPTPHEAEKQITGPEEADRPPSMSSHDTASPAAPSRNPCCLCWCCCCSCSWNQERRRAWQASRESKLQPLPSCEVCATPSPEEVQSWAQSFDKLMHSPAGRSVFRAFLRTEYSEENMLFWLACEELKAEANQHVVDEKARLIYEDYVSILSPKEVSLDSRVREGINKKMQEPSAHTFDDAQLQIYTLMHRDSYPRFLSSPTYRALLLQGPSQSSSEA
Of the large screens only hits and unclear results are named; the others gave an inactive call (follow-up assays come after a bar, where shown); [ ] = remark or other dose. Unless noted, no rule for the calls is given here.

CC(=O)Nc1nonc1-c1nc2ccccc2n1CCC#N	none
CN1CCN(CCP(=O)(c2ccccc2)c2ccccc2)CC1	none (no result: Avidin bead fluor, RGS8-Gao reg, RGS7-Gao, RGS4-Gao reg, RGS16-Gao) | Avidin counter inactive | RGS8-Gao single inactive | RGS7-Gao confirm inactive | RGS16-Gao single inactive | RGS4-Gao confirm inactive | RGS19-Gao conf inactive
CC1(C)Cc2ccccc2-c2nnc(-c3ccc4ccccc4n3)n21	RGS16-Gao 19 | RGS4-Gao HTS 78 | Avidin counter inactive | RGS8-Gao single inactive | RGS7-Gao confirm inactive | RGS16-Gao single inactive | RGS4-Gao confirm inactive | RGS19-Gao conf inactive
COc1cc(-c2nnc(-c3cc(OC)c(OC)c(OC)c3)o2)cc(OC)c1OC	GSH bead fluor 102
O=C(Nc1nnc(-c2ccccc2Cl)o1)c1cc2cc([N+](=O)[O-])ccc2s1	RGS16-Gao 17 | RGS4-Gao HTS 94
O=C(COC(=O)c1ccc[nH]c1=O)NC1CCCCC1	RGS7-Gao inconclusive (no result: GSH bead fluor)
Cc1ccc(C(c2sc3nc(C)nn3c2O)N2CCN(C(=O)c3ccco3)CC2)cc1 (configuration not stated)	RGS16-Gao 23.4 | RGS4-Gao HTS 96.9 | Avidin counter inactive | RGS8-Gao single inactive | RGS7-Gao confirm inactive | RGS16-Gao single inactive | RGS4-Gao confirm inactive | RGS19-Gao conf inactive
CN(CC(=O)Nc1ccc(F)cc1)CC(=O)Nc1ccc(F)c(F)c1F	none
Cc1nc2sc(C(c3ccccc3)N3CCN(C(=O)c4ccco4)CC3)c(O)n2n1 (configuration not stated)	none
Cc1ccc(CC(=O)O/N=C(\N)Cc2ccc([N+](=O)[O-])cc2)cc1	RGS16-Gao 17 | RGS4-Gao HTS 92
C=CCN(CC(O)c1cccc([N+](=O)[O-])c1)C(C)CCc1ccccc1 (configuration not stated)	RGS7-Gao inconclusive (no result: GSH bead fluor)
Oc1[nH]c(N=C2N=c3ccccc3=N2)c2ccccc12	RGS8-Gao reg 57, RGS7-Gao inconclusive, RGS4-Gao reg 35 (no result: GSH bead fluor) | Avidin counter inactive | RGS8-Gao single inactive | RGS7-Gao confirm inactive | RGS16-Gao single inactive | RGS4-Gao confirm inactive | RGS19-Gao conf inactive
O=S(=O)(NCC1CCCO1)c1ccc(Cl)nc1 (configuration not stated)	none (no result: Avidin bead fluor, RGS8-Gao reg, RGS7-Gao, GSH bead fluor, RGS4-Gao reg, RGS16-Gao) | Avidin counter inactive | RGS8-Gao single inactive | RGS7-Gao confirm inactive | RGS16-Gao single inactive | RGS4-Gao confirm inactive | RGS19-Gao conf inactive
O=C(CN1CCN(Cc2ccc(Cl)cc2)C1=O)NCCCN1CCOCC1	RGS8-Gao reg 14.4, RGS7-Gao 8.9, RGS4-Gao reg 18.2, RGS16-Gao 13.2 | Avidin counter inactive | RGS8-Gao single inactive | RGS7-Gao confirm inactive | RGS16-Gao single inactive | RGS4-Gao confirm inactive | RGS19-Gao conf inactive
COc1ccccc1NC(=O)CCC(=O)N/N=C(/C)c1ccc(C)cc1	RGS16-Gao 16 | RGS4-Gao HTS 90 | Avidin counter inactive | RGS8-Gao single inactive | RGS7-Gao confirm inactive | RGS16-Gao single inactive | RGS4-Gao confirm inactive | RGS19-Gao conf inactive
Cc1ccc(C)c(OCC(=O)N/N=C/c2c(C)nn(-c3ccccc3)c2Cl)c1	Avidin bead fluor 56
CSc1nnc(C(C)(C)C)c(=O)n1/N=C/c1ccc(Cl)cc1	RGS7-Gao inconclusive (no result: GSH bead fluor)
CCOc1ncccc1C(=O)OCC(=O)Nc1ccc2c(c1)OCO2	RGS7-Gao inconclusive
CC(C)=CCCC(C)CN1CCC(N2CCC(C(=O)NC(C)C)CC2)CC1 (configuration not stated)	none
C=CCC(CC(O)COCCC)C(=O)NNC(=S)Nc1ccccc1 (configuration not stated)	RGS7-Gao inconclusive (no result: GSH bead fluor)
Clc1cc2cccnc2c2ccccc12	RGS8-Gao reg 3.0, RGS7-Gao -24, RGS4-Gao reg -47 | Avidin counter inactive | RGS8-Gao single inactive | RGS7-Gao confirm inactive | RGS16-Gao single inactive | RGS4-Gao confirm inactive | RGS19-Gao conf inactive
On1nnc2c3ccccc3c3ccccc3c21	none
c1ccc2c(c1)OCCOCCOc1ccccc1OCCOCCO2	RGS8-Gao reg 145[activator], RGS7-Gao 191[activator], RGS4-Gao reg 187[activator] | Avidin counter inactive | RGS8-Gao single inactive | RGS7-Gao confirm inactive | RGS16-Gao single inactive | RGS4-Gao confirm inactive | RGS19-Gao conf inactive
CCOc1ccc(-c2nnc(-c3ccco3)o2)cc1OCC	none
CC(=O)C1=C(O)C(=O)N(C)C1c1ccccc1[N+](=O)[O-] (configuration not stated)	RGS7-Gao inconclusive (no result: GSH bead fluor)
Cc1cc(NC(=O)CSc2ncccc2C(=O)O)no1	none
COc1cc(C(=O)OC(C)CN2CCCC2)cc(OC)c1OC (configuration not stated)	RGS8-Gao reg 48.6, RGS7-Gao 43.8, RGS4-Gao reg 46.6 | Avidin counter inactive | RGS8-Gao single inactive | RGS7-Gao confirm inactive | RGS16-Gao single inactive | RGS4-Gao confirm inactive | RGS19-Gao conf inactive
Cc1onc(-c2ccccc2)c1CNS(=O)(=O)c1cccc(Cl)c1	RGS7-Gao inconclusive, RGS4-Gao reg 152.5[activator] (no result: GSH bead fluor) | Avidin counter inactive | RGS8-Gao single inactive | RGS7-Gao confirm inactive | RGS16-Gao single inactive | RGS4-Gao confirm inactive | RGS19-Gao conf inactive

Compound activity deposited in PubChem BioAssay by NMMLSC.
